ssDAF-12 act: S. stercoralis DAF-12 activation, primary screen | HEK293 ssDAF-12/GRIP1 lit1-tk-luc reporter, luminescence; % of 3 µM dafachronic acid response | activation, % at 6.8 µM | 370,000 compounds, 1% hits | AID 652126;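 active = activation above the mean over all tested compounds plus 3 SD, cut at about 0.9% in these data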;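 note: 0% = DMSO-only wells and 100% = 3 µM delta7-dafachronic acid wells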
hgDAF-12 ag: activates the H. glycines DAF-12 receptor ligand-binding domain. activation, % at 6.8 µM. 370,000 compounds, 1.8% hits. HEK293 GAL4-hgDAF12 UAS-luciferase reporter, agonist luminescence; normalized to butyrate control;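 active = activation above a cutoff set at the mean of all screened compounds plus 3 SD, cut at about 10% in these data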;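 note: 0% = DMSO wells and 100% = sodium butyrate wells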
SMARCA2 activ: activators of SMARCA2 function. MG213 cells, MMTV-luciferase reporter, dexamethasone, overnight. activation, % at 9.1 µM. 370,000 compounds, 1% hits; in the data active = activation above about 7.8%;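 note: 0% = vehicle wells and 100% = reference activator wells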
hcDAF12 agonist: activators of H. contortus DAF-12 nuclear receptor; activation, % at 6.8 µM; 370,000 compounds, 1.4% hits; HEK293 hcDAF-12 lit1-tk-luc reporter, luminescence; 0% DMSO, 100% Δ7-dafachronic acid; AID 652067;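 active = activation above the mean of all tested compounds plus 3 SD, cut at about 5.5% in these data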;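 note: 100% = response to 3 µM Δ7-dafachronic acid high control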
DAX1 inh-1: inhibits human nuclear receptor DAX1; P51843; HEK293 Gal4-DAX1 luciferase reporter, luminescence; inhibition, % at 6.75 µM; 340,000 compounds, 0.99% hits; AID 504766;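 active = inhibition above the mean over all tested compounds plus 3 SD, cut at about 4.2% in these data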;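 note: 0% = DAX1-transfected cells with DMSO and 100% = empty-vector control cells with DMSO; inhibition shows as a rise in luminescence from relieved DAX1 repression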
Target sequence (P51843 207-470 limits assumed): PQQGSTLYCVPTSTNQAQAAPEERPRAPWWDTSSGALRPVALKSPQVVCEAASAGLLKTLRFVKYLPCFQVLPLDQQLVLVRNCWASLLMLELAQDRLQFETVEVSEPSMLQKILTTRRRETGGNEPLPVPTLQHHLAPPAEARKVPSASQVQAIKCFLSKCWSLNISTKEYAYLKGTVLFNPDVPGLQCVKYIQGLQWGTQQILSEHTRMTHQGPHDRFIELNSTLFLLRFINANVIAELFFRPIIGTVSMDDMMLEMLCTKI
DAX1 inh-2: blocks DAX1 repression of SF-1 activated StAR promoter; AID 652010; HEK293T StAR-luciferase reporter, SF-1/DAX-1 repression relief; 370,000 compounds, 1.1% hits; inhibition, % at 6.8 µM;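 active = inhibition above the mean over all tested compounds plus 3 SD, cut at about 3.6% in these data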;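 note: 0% = DAX-1 cells with DMSO and 100% = cells lacking DAX-1 with DMSO; higher inhibition means more luminescence from relief of DAX-1 repression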
SMARCA2 conf: confirmation of SMARCA2 (BRM) function activators | activation, % at 9.1 µM | shares compounds with SMARCA2 activ | MG213 cells, MMTV-luciferase with dexamethasone, luminescence, overnight; MG213 cells expressing E1A, Rb sequestered; DMSO wells 0%, reference activator 100% | 3,500 compounds, 30% hits | AID 652260;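 active = activation above its plate's cutoff, the mean activation of tested wells plus 3 SD, cut at about 7.9% in these data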
VP16 Luc act: activates GAL4-VP16 luciferase, flagging SMARCA2 activator hits; shares compounds with SMARCA2 activ; HEK293 GAL4-VP16 pG5luc reporter, luciferase luminescence; scaled: DMSO wells 0%, SAHA wells 100%; activation, % at 9.1 µM; 3,500 compounds, 41% hits;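 active = activation above the solvent-only control well mean plus 3 SD, averaged across control plates, cut at about 5.2% in these data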
LXR ag: activates human LXR-beta, counter-screen for hcDAF-12 agonists; shares compounds with hcDAF12 agonist; HEK293 Gal4-LXR tk-luc reporter, luminescence, 24 h; normalized: DMSO 0%, positive control 100%; activation, % at 6.8 µM; 3,400 tested, under 10 active; AID 743027;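 active = mean percent activation of the reporter above a cutoff set as the average over tested compounds plus their standard deviation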
Target sequence (P55055 whole entry, looked up, the tested form may be a part): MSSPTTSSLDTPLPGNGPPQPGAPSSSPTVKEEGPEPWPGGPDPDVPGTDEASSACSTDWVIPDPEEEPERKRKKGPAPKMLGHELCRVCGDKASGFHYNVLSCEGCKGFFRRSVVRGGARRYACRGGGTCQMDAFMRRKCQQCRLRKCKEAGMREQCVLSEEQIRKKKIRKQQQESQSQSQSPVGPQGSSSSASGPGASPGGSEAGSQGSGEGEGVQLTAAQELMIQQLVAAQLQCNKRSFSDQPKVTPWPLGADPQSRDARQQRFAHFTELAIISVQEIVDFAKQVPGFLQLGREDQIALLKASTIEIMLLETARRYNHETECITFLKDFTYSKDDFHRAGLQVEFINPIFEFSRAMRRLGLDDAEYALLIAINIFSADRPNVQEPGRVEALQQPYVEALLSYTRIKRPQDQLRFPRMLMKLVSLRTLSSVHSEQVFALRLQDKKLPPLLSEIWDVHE
hcDAF12 conf: confirmation of H. contortus DAF-12 agonists; 3,400 compounds, 61% hits; shares compounds with hcDAF12 agonist; activation, % at 6.8 µM; HEK293 hcDAF-12 lit1-tk-luc reporter, luminescence; % of Δ7-dafachronic acid response;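 active = mean activation across triplicate tests above the threshold derived from the earlier primary screen, cut at about 5.5% in these data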;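 note: 0% = DMSO only wells and 100% = 3 µM Δ7-dafachronic acid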
hgDAF12 conf: confirmation of H. glycines DAF-12 agonists. HEK293 GAL4-hgDAF12 luciferase reporter, agonist mode; percent of butyrate response. AID 743050. activation, % at 6.8 µM. shares compounds with hgDAF-12 ag. 3,300 compounds, 80% hits;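 active = mean activation over triplicate wells above the hit cutoff derived from the earlier primary screen, cut at about 11% in these data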;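 note: 0% = DMSO low control and 100% = 2 mM sodium butyrate high control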
LXRb DAF12 ctr: activates human LXR-beta, counter-screen for DAF-12 agonists | shares compounds with hgDAF-12 ag | HEK293 Gal4-LXR luciferase reporter, 24 h | activation, % at 6.8 µM | 3,300 tested, under 10 active;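 active = mean activation of the triplicate above a set limit carried over from the primary screen, none filed active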
* hit, by the source's call; / = no result shown. Shown are actives, neighbours in structure and some others; about 4.8% of the full set was active somewhere.

SMILES	ssDAF-12 act	hgDAF-12 ag	SMARCA2 activ	hcDAF12 agonist	DAX1 inh-1	DAX1 inh-2	SMARCA2 conf	VP16 Luc act	hgDAF12 conf	LXRb DAF12 ctr	others
CC(C)(C)CC(=O)O/N=C(\N)c1ccccn1	-0.1	13.8*	10.5*	6.3*	0.3	3.0	8.8*	2.1	12.8*	0.8
Cc1ccc(C)c(-n2cc(CNC(C)Cn3cncn3)c(-c3ccccc3)n2)c1 (stereo not given)	-1.4	-2.5	-1.0	-3.5	-1.2	-0.5	/	/	/	/
Cc1sc(NC(=O)c2ccc(Br)s2)c(C(N)=O)c1C	0.6	19.1*	9.1*	8.8*	3.0	2.6	5.6	9.6*	17.7*	1.1	LXR ag=1.4;hcDAF12 conf=11.6*
Cc1csc(CN(C)C(=O)C2CCC(=O)N(CCCc3ccccc3)C2)n1 (stereo not given)	-1.3	2.1	-1.0	-1.4	0.8	-0.2	/	/	/	/
Cc1ccc(NC(=O)c2cc3nc(C)cc(C)n3n2)cc1	0.5	16.3*	9.4*	8.5*	0.5	4.3*	10.2*	7.9*	16.7*	0.7	LXR ag=1.3;hcDAF12 conf=5.4
Cc1cc2c([nH]c3ccccc32)c2c1OC(C)(C)C=C2	1.1*	13.7*	8.3*	2.0	5.0*	4.2*	14.4*	7.9*	10.8*	0.4
C/C(=N\NC(=O)c1ccccc1[N+](=O)[O-])c1ccc(Br)s1	-1.2	1.0	-4.2	-1.3	-0.4	0.1	/	/	/	/
CN1C(=O)C(C)(C)c2cc(S(=O)(=O)N(C)Cc3ccccc3)ccc21	-1.5	-2.4	-0.6	-0.6	0.2	0.0	/	/	/	/
O=C(Nc1cccc(Cl)c1)c1cnn2cccnc12	0.3	17.1*	8.1*	7.7*	1.5	3.5	8.3*	12.0*	13.7*	0.8	LXR ag=1.2;hcDAF12 conf=7.5*
c1ccc(CNn2nnc3ccccc32)cc1	-0.6	13.9*	11.7*	-1.1	/	1.9	10.0*	11.4*	11.5*	0.3
COc1ccc2[nH]cc(C(=O)CN3CCCC(C)C3)c2c1 (stereo not given)	-0.8	3.5	0.3	0.0	-0.6	0.5	/	/	/	/
O=C(NCCc1cccs1)c1ccc(CS(=O)Cc2ccc(Cl)cc2)o1 (stereo not given)	-1.5	-0.7	-2.2	-2.4	0.7	0.0	/	/	/	/
COc1ccc(C2CC2/C(=N/O)c2ccccn2)cc1 (stereo not given)	-0.4	5.0	-0.2	1.0	0.7	1.8	/	/	/	/
COc1ccc(C(CC(=O)Nc2nccs2)n2cccc2)cc1 (stereo not given)	0.9*	15.8*	8.1*	3.3	3.1	2.5	4.5	10.0*	15.8*	0.7
C=CCN1[C@H](COCc2ccccc2)C=CS1(=O)=O	-0.9	-1.0	-1.8	-0.4	/	-1.0	/	/	/	/
Nc1ccccc1C(=O)NN=Cc1cccc([N+](=O)[O-])c1	0.5	24.7*	9.1*	2.7	/	4.3*	15.0*	2.8	15.3*	0.6
COc1ccc(C2N=C(c3ccccc3)NO2)cc1OC (stereo not given)	0.6	13.6*	8.6*	6.1*	5.9*	1.6	14.2*	9.6*	12.2*	0.6
C=CCn1c(-c2c[nH]c3ccccc23)n[nH]c1=S	-0.5	-0.3	3.0	1.1	1.5	-0.1	/	/	/	/
Cn1nnnc1SCC(=O)Nc1nc2c(s1)CCCC2	-0.1	13.3*	11.5*	6.4*	1.1	3.7*	5.8	9.0*	16.4*	0.7
Cc1ccc(S(=O)(=O)N/N=C/c2ccc3nccnc3c2)cc1	-1.5	1.4	-2.6	-3.0	1.2	-0.6	/	/	/	/
NS(=O)(=O)c1ccc(N=Nc2c(O)c(C(=O)O)cc3ccccc23)cc1	-1.5	-3.3	-3.1	1.0	0.1	-0.7	/	/	/	/
Cc1nc(-c2ccccc2)nc(Cl)c1Cl	-1.2	-3.0	-3.2	-2.2	0.9	0.3	/	/	/	/
CC(=O)c1c(C)[nH]c(C(=O)Nc2ccc(N3CCCCCC3)cc2)c1C	-2.6	-9.8	-7.5	-6.7	-2.9	-5.0	/	/	/	/
N/C(=N\OC(=O)c1cccc2ccccc12)c1ccccn1	3.5*	14.4*	10.7*	15.2*	1.2	2.2	11.0*	10.1*	10.6*	0.9	LXR ag=1.3;hcDAF12 conf=13.8*
O=C(Nc1cccc(Cl)c1)c1ccc2c(c1)OCCO2	0.9	21.0*	9.0*	6.5*	1.6	1.9	5.6	8.7*	18.0*	0.9
SMILES	ssDAF-12 act	hgDAF-12 ag	SMARCA2 activ	hcDAF12 agonist	DAX1 inh-1	DAX1 inh-2	SMARCA2 conf	VP16 Luc act	hgDAF12 conf	LXRb DAF12 ctr	others
COc1cc(OC)cc(C(=O)Nc2nc3ccccc3[nH]2)c1	-0.8	8.4	0.2	2.9	0.8	0.4	/	/	/	/
CCOc1ccc(NC(=O)c2nn(C)cc2Br)cc1	0.1	7.2	5.4	1.1	1.9	1.8	/	/	/	/
COc1ccc(Nc2nc(N)c3ccccc3n2)c(OC)c1	0.5	13.3*	10.8*	4.2	4.8*	1.5	9.0*	7.5*	15.3*	0.6
CC(=O)c1cccc(NC(=O)NC2CCCCCCC2)c1	-1.0	0.4	1.0	2.7	1.3	0.1	/	/	/	/
C/C(=N/OCc1ccc(Br)cc1)c1ccccn1	-0.2	23.1*	9.1*	4.6	1.6	3.7*	6.6	8.7*	22.2*	1.2
C#CCSc1n[nH]c(=O)n1-c1cccc(C(F)(F)F)c1	-1.6	-2.6	-4.7	-2.3	0.3	-0.4	/	/	/	/
Oc1cccc2ccc(/C=C/c3cccs3)nc12	2.3*	19.7*	12.9*	16.5*	3.8	2.0	-1.9	22.5*	20.0*	0.9	LXR ag=1.3;hcDAF12 conf=11.8*
CCOC(=O)c1c(C)oc2c1cc(O)c1ccccc12	3.1*	16.8*	8.1*	12.6*	3.9	2.6	9.8*	12.9*	20.0*	0.9	LXR ag=1.4;hcDAF12 conf=12.7*
CCOc1ccc(S(=O)(=O)Nc2ccc3c(c2)OCO3)cc1	-1.0	2.2	-3.3	-3.5	-1.1	-0.6	/	/	/	/
CCOc1ccc(OCc2cccc(C(=O)Nc3ccc(CN4CCCCC4)cc3)c2)cc1	-0.1	18.4*	11.5*	4.0	-3.1	1.5	14.4*	10.4*	19.2*	0.7
O=C(CN1CCCCCCC1)N/N=C/c1ccccc1F	-1.4	3.0	0.0	-0.9	0.3	-0.2	/	/	/	/

Source: PubChem BioAssay (The Scripps Research Institute Molecular Screening Center)
